Data published in PubChem BioAssay.
Values without a mark were called inactive. Active and inactive are the calls of the source. Rule as the data show it, unless noted: active = inhibition above about 30%; inactive = the rest.

What was measured:
[1] = target: Nuclear receptor coactivator 3 (Homo sapiens) (UniProt Q9Y6Q9); assay: NCOA3 GAL4-fusion reporter inhibition – cell-based, luminescence, quadruplicate, confirmation (AID 588792;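 active = mean inhibition over 43.08%, the solvent-only control mean plus 3 SD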;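 also: 0% = DMSO treated cells and 100% = gossypol at 36 µM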); details: HEK293 GAL4-SRC3 luciferase reporter, at 3.6 µM, active compounds read high
Chain of Nuclear receptor coactivator 3 (Homo sapiens) (Q9Y6Q9 whole entry, looked up, the tested form may be a part): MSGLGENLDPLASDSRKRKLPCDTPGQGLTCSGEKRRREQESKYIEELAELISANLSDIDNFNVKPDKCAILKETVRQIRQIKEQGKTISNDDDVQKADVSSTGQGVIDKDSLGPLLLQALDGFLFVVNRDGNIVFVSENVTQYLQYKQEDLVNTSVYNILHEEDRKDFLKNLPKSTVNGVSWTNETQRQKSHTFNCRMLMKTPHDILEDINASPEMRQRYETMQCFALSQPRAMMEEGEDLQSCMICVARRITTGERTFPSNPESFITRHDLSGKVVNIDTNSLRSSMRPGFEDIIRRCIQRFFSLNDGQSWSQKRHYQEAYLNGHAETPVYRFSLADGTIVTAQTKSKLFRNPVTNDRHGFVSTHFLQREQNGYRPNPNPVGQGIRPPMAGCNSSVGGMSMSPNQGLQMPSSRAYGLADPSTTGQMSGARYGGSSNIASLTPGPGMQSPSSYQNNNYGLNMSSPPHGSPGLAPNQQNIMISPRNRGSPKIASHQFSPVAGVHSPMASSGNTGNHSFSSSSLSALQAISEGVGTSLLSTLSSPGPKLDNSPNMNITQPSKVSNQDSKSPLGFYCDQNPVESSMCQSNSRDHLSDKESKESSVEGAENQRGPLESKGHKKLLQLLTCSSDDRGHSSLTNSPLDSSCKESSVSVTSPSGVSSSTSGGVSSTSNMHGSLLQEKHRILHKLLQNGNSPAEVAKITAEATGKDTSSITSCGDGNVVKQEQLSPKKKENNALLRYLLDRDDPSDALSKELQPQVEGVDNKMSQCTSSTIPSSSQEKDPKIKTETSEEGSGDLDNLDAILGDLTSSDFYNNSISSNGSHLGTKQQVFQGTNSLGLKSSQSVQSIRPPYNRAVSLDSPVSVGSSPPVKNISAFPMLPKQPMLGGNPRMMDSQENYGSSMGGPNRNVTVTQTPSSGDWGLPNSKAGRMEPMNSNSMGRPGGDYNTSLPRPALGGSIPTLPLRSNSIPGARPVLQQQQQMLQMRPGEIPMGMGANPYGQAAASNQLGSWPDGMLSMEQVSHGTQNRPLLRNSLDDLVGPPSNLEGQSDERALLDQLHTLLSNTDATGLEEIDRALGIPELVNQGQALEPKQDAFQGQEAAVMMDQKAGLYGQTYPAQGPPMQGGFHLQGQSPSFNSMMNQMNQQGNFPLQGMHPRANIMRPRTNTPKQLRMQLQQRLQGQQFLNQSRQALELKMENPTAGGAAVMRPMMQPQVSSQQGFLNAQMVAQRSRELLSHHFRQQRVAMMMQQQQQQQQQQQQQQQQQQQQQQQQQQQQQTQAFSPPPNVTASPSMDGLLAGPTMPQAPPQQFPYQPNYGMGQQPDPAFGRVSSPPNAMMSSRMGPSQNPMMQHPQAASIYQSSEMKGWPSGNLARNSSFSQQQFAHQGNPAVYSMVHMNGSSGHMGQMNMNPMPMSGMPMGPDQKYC

[2] = tested on: transactivating tegument protein VP16 (Human herpesvirus 1), Gal4-VP16 luciferase reporter; assay: repression of VP16-driven luciferase reporter – cell-based, luminescence, high throughput, counter-screen for SRC3 inhibitor project (AID 588794); details: mammalian cells, at 3.6 µM, active compounds read high
[3] = target: Nuclear receptor coactivator 1 (Homo sapiens) (UniProt Q15788); assay: NCOA1 GAL4-fusion reporter inhibition – cell-based, luminescence, quadruplicate, confirmation (AID 588820;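 active = mean inhibition above 46.68%, the untreated control wells mean plus 3 SD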;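 also: 0% = DMSO wells and 100% = gossypol 36 µM treated wells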); details: HEK293 GAL4-SRC1 luciferase reporter, at 3.6 µM, active compounds read high
Chain of Nuclear receptor coactivator 1 (Homo sapiens) (Q15788 whole entry, looked up, the tested form may be a part): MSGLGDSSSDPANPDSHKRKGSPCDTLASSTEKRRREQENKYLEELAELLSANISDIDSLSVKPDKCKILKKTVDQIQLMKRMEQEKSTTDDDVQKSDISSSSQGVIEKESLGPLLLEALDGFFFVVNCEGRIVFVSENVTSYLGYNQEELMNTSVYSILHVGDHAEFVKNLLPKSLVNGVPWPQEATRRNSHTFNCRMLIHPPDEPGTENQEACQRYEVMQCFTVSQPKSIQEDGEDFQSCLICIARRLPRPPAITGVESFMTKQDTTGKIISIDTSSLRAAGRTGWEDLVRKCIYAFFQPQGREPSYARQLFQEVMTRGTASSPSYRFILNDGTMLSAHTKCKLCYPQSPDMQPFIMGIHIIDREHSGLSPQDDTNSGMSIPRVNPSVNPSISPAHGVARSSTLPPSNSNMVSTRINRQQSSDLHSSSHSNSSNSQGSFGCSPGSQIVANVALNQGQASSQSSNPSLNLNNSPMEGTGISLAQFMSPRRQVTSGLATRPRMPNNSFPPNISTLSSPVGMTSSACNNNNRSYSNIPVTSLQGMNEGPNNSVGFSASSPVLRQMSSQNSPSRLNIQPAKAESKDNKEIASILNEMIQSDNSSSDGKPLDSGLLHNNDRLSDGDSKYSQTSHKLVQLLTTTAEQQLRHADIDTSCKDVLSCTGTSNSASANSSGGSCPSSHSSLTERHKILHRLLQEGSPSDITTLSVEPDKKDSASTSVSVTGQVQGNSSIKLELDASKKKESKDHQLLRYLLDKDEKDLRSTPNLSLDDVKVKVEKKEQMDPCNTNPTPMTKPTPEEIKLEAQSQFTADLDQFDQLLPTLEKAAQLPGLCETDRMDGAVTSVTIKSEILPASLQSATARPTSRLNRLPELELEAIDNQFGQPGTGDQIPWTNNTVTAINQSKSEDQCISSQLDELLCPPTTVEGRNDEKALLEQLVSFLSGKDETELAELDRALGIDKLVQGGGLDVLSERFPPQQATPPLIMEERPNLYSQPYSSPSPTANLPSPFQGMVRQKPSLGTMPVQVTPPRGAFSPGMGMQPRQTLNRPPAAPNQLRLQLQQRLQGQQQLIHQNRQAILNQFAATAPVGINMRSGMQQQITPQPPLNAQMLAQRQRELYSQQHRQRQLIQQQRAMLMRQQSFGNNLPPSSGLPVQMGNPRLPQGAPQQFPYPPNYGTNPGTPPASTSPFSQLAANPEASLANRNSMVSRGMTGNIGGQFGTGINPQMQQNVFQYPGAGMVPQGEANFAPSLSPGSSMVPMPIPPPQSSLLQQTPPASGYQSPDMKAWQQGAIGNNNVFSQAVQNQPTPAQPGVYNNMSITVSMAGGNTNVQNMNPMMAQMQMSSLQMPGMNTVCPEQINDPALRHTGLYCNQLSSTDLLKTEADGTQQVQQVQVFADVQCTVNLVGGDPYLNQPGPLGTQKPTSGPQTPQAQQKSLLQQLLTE

[4] = repression of VP16-driven luciferase reporter – cell-based, luminescence, high throughput, counter-screen for SRC1 inhibitor project (AID 588824; in the data active = inhibition above about 25%); details: cell-based VP16 transactivation luciferase luminescence; at 3.6 µM; active compounds read high
[5] = StAR promoter reporter inhibitors, counter-screen for LRH-1 inverse agonist project, cell-based, luminescence, high throughput (AID 651611; in the data active = inhibition above about 28%); details: StAR promoter luciferase reporter counterscreen, at 3.6 µM, active compounds read high
[6] = target: Nuclear receptor subfamily 5 group A member 2 (Homo sapiens) (UniProt O00482); assay: NR5A2 activity suppression in reporter cells – cell-based, luminescence, confirmation (AID 651613; in the data active = inhibition above about 42%;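 also: HEK293T cells co-transfected with LRH-1 and StAR promoter luciferase reporter; 0% = vehicle wells and 100% = parental cells lacking receptor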); details: cell-based LRH-1 luciferase reporter, inverse agonism; at 3.6 µM; active compounds read high
Chain of Nuclear receptor subfamily 5 group A member 2 (Homo sapiens) (O00482 whole entry, looked up): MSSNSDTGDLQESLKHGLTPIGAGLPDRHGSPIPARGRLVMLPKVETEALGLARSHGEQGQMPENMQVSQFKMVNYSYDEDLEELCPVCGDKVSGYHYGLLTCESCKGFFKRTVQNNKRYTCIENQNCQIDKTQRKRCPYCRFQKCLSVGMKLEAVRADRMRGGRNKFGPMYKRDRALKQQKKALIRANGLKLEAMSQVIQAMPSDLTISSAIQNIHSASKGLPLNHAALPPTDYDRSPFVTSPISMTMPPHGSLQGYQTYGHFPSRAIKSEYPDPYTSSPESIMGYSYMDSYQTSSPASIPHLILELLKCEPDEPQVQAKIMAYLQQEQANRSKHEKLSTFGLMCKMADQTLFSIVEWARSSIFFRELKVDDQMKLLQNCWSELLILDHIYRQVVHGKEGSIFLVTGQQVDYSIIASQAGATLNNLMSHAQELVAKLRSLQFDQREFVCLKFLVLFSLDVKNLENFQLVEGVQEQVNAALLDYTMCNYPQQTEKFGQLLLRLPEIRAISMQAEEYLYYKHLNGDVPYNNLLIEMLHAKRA

[7] = target: Steroidogenic factor 1 (Homo sapiens) (UniProt Q13285); assay: inverse agonism at SF1 nuclear receptor – cell-based, luminescence, high throughput, counter-screen for LRH-1 inverse agonist project (AID 651614; in the data active = inhibition above about 44%;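 also: cells cotransfected with StAR promoter reporter and SF1 expression vector; 0% = vehicle on cells with receptor and 100% = vehicle on cells lacking receptor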); details: cell-based SF1 luciferase reporter, at 3.6 µM, active compounds read high
Chain of Steroidogenic factor 1 (Homo sapiens) (Q13285 whole entry, looked up, the tested form may be a part): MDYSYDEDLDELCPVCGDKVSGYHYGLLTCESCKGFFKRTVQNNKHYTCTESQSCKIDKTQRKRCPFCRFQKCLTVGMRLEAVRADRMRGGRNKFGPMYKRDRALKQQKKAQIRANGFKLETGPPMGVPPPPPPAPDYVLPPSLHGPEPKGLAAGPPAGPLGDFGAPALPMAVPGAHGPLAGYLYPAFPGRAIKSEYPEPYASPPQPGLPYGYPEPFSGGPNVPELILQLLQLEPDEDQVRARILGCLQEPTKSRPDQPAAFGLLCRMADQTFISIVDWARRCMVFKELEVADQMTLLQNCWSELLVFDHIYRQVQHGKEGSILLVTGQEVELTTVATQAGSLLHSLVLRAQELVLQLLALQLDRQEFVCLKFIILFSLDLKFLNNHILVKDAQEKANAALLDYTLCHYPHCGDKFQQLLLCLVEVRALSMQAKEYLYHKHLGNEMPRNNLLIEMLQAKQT

[8] = compounds suppressing VP16-driven luciferase signal – cell-based, luminescence, high throughput, counter-screen for LRH-1 inverse agonist project (AID 651615; in the data active = inhibition above about 33%); details: Gal4-VP16 luciferase reporter cells, at 3.6 µM, active compounds read high

| Compound | inhibition [1] | inhibition [2] | inhibition [3] | inhibition [4] | inhibition [5] | inhibition [6] | inhibition [7] | inhibition [8] |
| --- | --- | --- | --- | --- | --- | --- | --- | --- |
| CC(=NNC(=S)Nc1cccc(C)c1)c1ccccn1 | 65.8% (active) | 67.1% (active) | 1.68% | 66.7% (active) | 85.1% (active) | 99.3% (active) | 92.4% (active) | 68.8% (active) |
| O=C(Nc1nc(-c2ccccc2)cs1)c1ccccc1NS(=O)(=O)c1ccc(F)cc1 | 40.7% | 65.5% (active) | 45% | 60.5% (active) | 66.6% (active) | 101% (active) | 87.5% (active) | 79.3% (active) |
| CCN1/C(=C/c2ccc3cc(C)ccc3[n+]2CC)Sc2ccccc21 | 57% (active) | 78.5% (active) | 45% | 80.2% (active) | 72.2% (active) | 105% (active) | 92.3% (active) | 82.7% (active) |
| NC(=S)NN=Cc1nccc2ccccc12 | 80% (active) | 26.7% | 58.1% (active) | 20.9% | 74.9% (active) | 89.8% (active) | 79% (active) | 20.6% |
| Cc1ccc(S(=O)(=O)/N=C2\C=C(Nc3ccc(O)cc3)C(=O)c3ccccc32)cc1 | 91.8% (active) | 83.1% (active) | 71.1% (active) | 86.3% (active) | 90.3% (active) | 106% (active) | 94.6% (active) | 96% (active) |
| CC(C)(O)C#Cc1ccc([C@@H]2C[C@H]3CN(c4ccccc4)C(=O)[C@]34CCCN24)s1 | 42.9% | 41.9% (active) | 45.8% | 42.1% (active) | 61.3% (active) | 82% (active) | 28.3% | 88.8% (active) |
| CC(C)CC[n+]1ccccc1/C=C/c1ccc(N(C)C)cc1 | 60.5% (active) | 79.3% (active) | 54.6% (active) | 79.3% (active) | 64.3% (active) | 105% (active) | 90.4% (active) | 87.1% (active) |
| c1ccc(-c2cccc(-c3ccccn3)n2)nc1 | 75.8% (active) | 39.9% (active) | 56.6% (active) | 32% (active) | 82.3% (active) | 96.7% (active) | 71.8% (active) | 41.8% (active) |
| CCCCC[n+]1cccc2c3ccccc3ccc21 | 39.9% | 59% (active) | 30.7% | 59% (active) | 51.5% (active) | 90% (active) | 81.5% (active) | 77% (active) |
| COc1ccc(C2=Nn3c([n+](C)c4ccccc43)SC2)cc1 | 45.3% (active) | 68.3% (active) | 21.8% | 66.5% (active) | 59.1% (active) | 95.7% (active) | 86.5% (active) | 78.7% (active) |
| COc1ccc(-c2noc(CCCC(=O)O)n2)cc1 | 44.7% (active) | 36.1% (active) | 30.7% | 26% (active) | 39% (active) | 47.8% (active) | 40.1% | 30.7% |
| Oc1cccc2cc(Nc3ccccc3)cnc12 | 60.4% (active) | 63.3% (active) | 25.3% | 70.1% (active) | 65.5% (active) | 99.5% (active) | 84.8% (active) | 88% (active) |
| CCc1ccc(/C=C/c2c[nH]c3ccccc23)[n+](CC)c1 | 29.8% | 43.6% (active) | 24.4% | 58% (active) | 39.4% (active) | 87.6% (active) | 74% (active) | 75.8% (active) |
| CCCCCCCCCn1ccc(=N)cc1 | 68.9% (active) | 84.2% (active) | 58.6% (active) | 85.2% (active) | 72.7% (active) | 102% (active) | 91.3% (active) | 85.9% (active) |
| Cc1ccc2[nH]cc(/C=C/c3cc[n+](C)cc3)c2c1 | 40.1% | 52.6% (active) | 14.5% | 59.7% (active) | 42.2% (active) | 84% (active) | 75.5% (active) | 70.5% (active) |
| N=c1ccn(CC(=O)c2ccc(-c3ccccc3)cc2)cc1 | 37% | 43.3% (active) | 26.1% | 57.5% (active) | 46.2% (active) | 92.8% (active) | 76.3% (active) | 76.5% (active) |
| N=c1c2c(n(Cc3ccc(Br)cc3)c3c1CCC3)CCCC2 | 51.3% (active) | 67.7% (active) | 45.7% | 70.5% (active) | 60.2% (active) | 111% (active) | 86.3% (active) | 89.9% (active) |
| CN(Cc1ccccc1)C1=CC(=[N+]2CCCC2)CC(C)(C)C1 | 64.6% (active) | 67.9% (active) | 7.51% | 63.1% (active) | 44.2% (active) | 109% (active) | 79.9% (active) | 89.6% (active) |

| Compound | inhibition [1] | inhibition [2] | inhibition [3] | inhibition [4] | inhibition [5] | inhibition [6] | inhibition [7] | inhibition [8] |
| --- | --- | --- | --- | --- | --- | --- | --- | --- |
| CCn1c(C)cc(C(=O)COC(=O)c2ccccc2[N+](=O)[O-])c1C | 92.9% (active) | 90.4% (active) | 86.8% (active) | 86.1% (active) | 83.5% (active) | 83.8% (active) | 83.6% (active) | 81.4% (active) |
| COc1ccc(CCNC(=O)c2nnn(-c3ccc4c(c3)OCCO4)c2N)cc1OC | 31.7% | 2.53% | 13.1% | -6.95% | 44.7% (active) | -26.3% | 29% | -16.9% |
| COc1ccc(Cn2c(-c3ccc(C)cc3)c[n+]3ccccc23)cc1 | 35.9% | 52.1% (active) | 19.8% | 54.5% (active) | 50.2% (active) | 96.1% (active) | 79.5% (active) | 74% (active) |
| COC(=O)C12OCC34C(CC5C(C)=C(O)C(=O)CC5(C)C3C(O)C1O)OC(=O)C(OC(=O)C=C(C)C)C24 (stereo not drawn) | 97.3% (active) | 96.7% (active) | 95.2% (active) | 96.3% (active) | 96.9% (active) | 110% (active) | 98.5% (active) | 97.6% (active) |
| CCN(CC)c1ccc2nc3ccccc3[n+](CC)c2c1 | 50.2% (active) | 54.2% (active) | 40.5% | 59.6% (active) | 69.4% (active) | 88.3% (active) | 80.2% (active) | 68.7% (active) |
| O=C(NC(NC(=S)N1CCOCC1)C(Cl)(Cl)Cl)c1ccc(Cl)cc1 (stereo not drawn) | 30.4% | 18.7% | 23% | 15% | 47.4% (active) | 53.2% (active) | 50.2% (active) | 20.3% |
| CCOc1ccccc1O[C@H](c1ccccc1)[C@H]1CNCCO1 | 3.48% | -0.26% | -8.72% | 1.35% | 12.6% | 8.61% | 13.7% | 11.6% |
| COc1ccc(NC(=O)c2cc(-c3cc(C)cc(F)c3)n[nH]2)cc1OC | 23.5% | 44.4% (active) | 15.5% | 33.5% (active) | 39.5% (active) | 55.6% (active) | 59.6% (active) | 61.5% (active) |
| CC[C@H]1CN2CCc3cc(OC)c(OC)cc3C2C[C@@H]1C[C@H]1NCCc2cc(OC)c(OC)cc21 (stereo partly drawn) | 97.5% (active) | 96% (active) | 91.5% (active) | 94.6% (active) | 95.7% (active) | 110% (active) | 98% (active) | 97.2% (active) |
| Cn1nccc1C(=O)N/N=C/c1c(O)ccc2ccccc12 | 73.9% (active) | 74.6% (active) | 72% (active) | 71% (active) | 82.4% (active) | 101% (active) | 86.2% (active) | 71.1% (active) |
| CN1OC[C@@H]2CN[C@H](c3ccc(-c4cc5ccccc5o4)cc3)C[C@@H]21 | 83.3% (active) | 76.8% (active) | 68.6% (active) | 68.7% (active) | 78.3% (active) | 62.2% (active) | 79.8% (active) | 65.2% (active) |
| CC1CC(C)C[N+](=C2C=C(N3CCCC3)CC(C)(C)C2)C1 (stereo not drawn) | 26.9% | 66.7% (active) | 28.9% | 71.5% (active) | 38.9% (active) | 110% (active) | 79.1% (active) | 91.2% (active) |
| Cc1cc(/C=C2\SC(=S)N(C)C2=O)c(C)n1-c1ccc(O)cc1 | 73.9% (active) | 61.8% (active) | 49% (active) | 47.5% (active) | 40.3% (active) | 7.93% | 48% (active) | 39.5% (active) |
| COc1cccc(/C=N/NC(=O)c2ccc(-c3ccccc3)cc2)c1O | 28.9% | 39.8% (active) | 37.3% | 40.6% (active) | 48.9% (active) | 81% (active) | 36.4% | 80.1% (active) |
| N=c1c2c(n(Cc3ccc(F)cc3)c3c1CCC3)CCCC2 | 27.9% | 61.5% (active) | 13.6% | 48% (active) | 41.4% (active) | 101% (active) | 70.9% (active) | 61.2% (active) |
| N=c1c2c(n(Cc3ccc(Cl)c(Cl)c3)c3c1CCC3)CCCC2 | 44.7% (active) | 74.8% (active) | 62.8% (active) | 74.8% (active) | 61.2% (active) | 109% (active) | 84.6% (active) | 90.7% (active) |
| O=C(c1ccccc1)c1c2c(cc3sc4ccccc4[n+]13)-c1cccc3cccc-2c13 | 49% (active) | 61.2% (active) | 29.4% | 64.6% (active) | 47.8% (active) | 99.3% (active) | 75.1% (active) | 81.7% (active) |
| O=C(NC(Nc1nc2ccc([N+](=O)[O-])cc2s1)(C(F)(F)F)C(F)(F)F)c1cccnc1 | 62.8% (active) | 75.3% (active) | 26.9% | 75.3% (active) | 81.4% (active) | 104% (active) | 95.1% (active) | 88.7% (active) |
